Screen size: about 330,000 compounds; about 1,400 (0.42%) were called active. The list comes from a sample in which actives are over-represented; it also holds similar structures and randomly drawn compounds. Values without a mark were called inactive.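 How the source made its calls: active means plate passing quality check with inhibition over a set limit, or well fluorescence over plate mean plus 4 SD; inactive means the rest.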
Assay: inhibitors of Candida efflux pumps in yeast, primary screen, S. cerevisiae, Nile Red, multiplex (AID 485275);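 further: Nile Red retained in pooled yeast measured as flow cytometry median fluorescence; 0% = buffer negative control and 100% = Enniatin B positive control; higher means more Nile Red kept so more efflux inhibition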
Conditions: S. cerevisiae Candida pump triplex, at 10 µM, active compounds read high

| SMILES | inhibition |
| --- | --- |
| O=S(=O)(NCC1OCCc2ccccc21)c1ccccc1 (stereo not drawn) | -0.08% |
| COC(=O)[C@]1(CC(C)C)N[C@H](c2ccc(SC3CCCCC3)cc2)[C@@H]2C(=O)N(C)C(=O)[C@@H]21 | -0.02% |
| O=C(NCCCCc1ccccc1)C1CC(c2ccc([N+](=O)[O-])cc2)=NO1 (stereo not drawn) | 0.02% |
| CC(C)C(=O)N1CCN(c2nc(-c3ccccc3)c3c(c2C#N)CC(C)(C)OC3)CC1 | -0.13% |
| COc1ccccc1NC(=O)[C@H](COCc1ccccc1)NC(=O)OC(C)(C)C | -0.12% |
| Brc1cnc2ccccc2c1N1CCCCC1 | 0.04% |
| COc1cc(OC)cc(-c2sc3ccc(OC)cc3c2-c2ccc3cc[nH]c3c2)c1 | -0.09% |
| COc1cccc(NC(=O)CN(C)C(=O)/C=C/c2cc(OC)ccc2OC)c1 | 15.2% (active) |
| O=S(=O)(c1ccc2c(c1)OCCO2)N1CCc2ccccc21 | 0.34% |
| CCOc1ccccc1/C=c1\sc2nc(-c3ccco3)nn2c1=O | 3.16% (active) |
| O=C(OCc1ccc(Br)cc1)c1cccc(-c2nnc(-c3ccccc3)o2)c1 | 0.06% |
| Cc1ccc(-c2nn(-c3ccc(F)cc3)cc2C(=O)NCC(c2cccs2)N2CCOCC2)cc1 (stereo not drawn) | 0.02% |
| COC(C(=O)Nc1ccc(C(C)=O)cc1)c1ccccc1 (stereo not drawn) | -0.08% |
| CC1=C(/C=C/C(C)=C/C=C/C(C)=C/C=C/C=C(C)/C=C/C=C(C)/C=C/C2=C(C)CCCC2(C)C)C(C)(C)CCC1 | 0.08% |
| O=C(CCC(=O)N1CCCC1)Nc1ccc([N+](=O)[O-])cc1 | 0.32% |
| O=C(NCc1ccncc1)C(=O)NCC1OCCN1S(=O)(=O)c1ccc(Br)cc1 (stereo not drawn) | 0.06% |
| CCn1c(SCC(=O)N/N=C/c2ccccc2OCC(=O)O)nnc1-c1ccc(C(C)(C)C)cc1 | 0.05% |
| CCCCC(NS(=O)(=O)c1ccc(C)cc1)C(=O)Oc1ccc2c3c(c(=O)oc2c1)CCC3 (stereo not drawn) | 0.09% |
| Cc1cc(C(=O)Nc2ccc(C)c(S(=O)(=O)N3CCOCC3)c2)c2ccccc2n1 | 1.11% (active) |
| CCCCN1C(=O)/C(=C/C=C2/C=Cc3ccccc3N2CC)SC1=S | 1% (active) |
| C=CC[n+]1c(-c2ccc(C)cc2)csc1NNC(=O)Nc1ccccc1 | -0.18% |
| COc1ccc(CCNC(=O)C(=O)NCC2OCCN2S(=O)(=O)c2ccc(F)cc2)cc1OC (stereo not drawn) | 0.07% |
| Cc1ccc(N2CCN(c3ccc(C)cc3)C2c2ccccn2)cc1 | 0.22% |
| CCN(CC)CCNC(=O)CCCCCn1c(=O)[nH]c2cc(C(=O)OC)ccc2c1=O | -0.02% |

| SMILES | inhibition |
| --- | --- |
| CCCc1nc(-c2ccccc2O)n(-c2ccccc2)n1 | 0.2% |
| O=C(COc1ccc(Cl)cc1)Nc1ccc2c(c1)OCO2 | 0.16% |
| COCCCN1C(=O)C(=O)/C(=C(/O)c2ccc3c(c2)CC(C)O3)C1c1cccnc1 (stereo not drawn) | 0.03% |
| CC[C@]1(C(=O)OC)[C@H]2C(=O)N(Cc3ccccc3)C(=O)[C@H]2[C@H]2CN=C(SCc3ccc(Cl)cc3)N21 | 0.03% |
| O=C(NCC(=O)N1CCN(c2ncc(C(F)(F)F)cc2Cl)CC1)c1ccc(Br)o1 | -0.34% |
| CCCCCCCCCCCCCCCC(=O)OC/C=C(C)/C=C/C=C(C)/C=C/C1=C(C)CCCC1(C)C | 1.61% (active) |
| O=C(COC(=O)Cn1cnc2ccccc2c1=O)NCc1ccccc1Cl | 0.17% |
| O=C(NCCc1ccccn1)c1cc(-c2ccc(Cl)cc2)nc2ccccc12 | 0.18% |
| CCOc1ccccc1C1NC(=O)NC(C)=C1C(=O)OCc1ccco1 (stereo not drawn) | 0.02% |
| COc1ccc(C(=O)NC(=S)Nc2ccc(N3CCCC3)cc2)cc1OC | 6.65% (active) |
| Cc1c(CCO)sc[n+]1CC(=O)OC12CC3CC(CC(C3)C1)C2 | -0.46% |
| CCCCCC(=O)NC(=S)NNC(=O)c1ccc([N+](=O)[O-])cc1 | 0.09% |
| CCOc1ccc2nc(Cl)c(C3CC(c4ccccc4)=NN3C(=O)c3cccs3)cc2c1 (stereo not drawn) | 0.46% (active) |
| O=C(c1ccc(F)cc1)N1CCC(n2nnc3ccccc32)CC1 | -0.14% |
| CCN(CC)CCn1c2c(c(SCC(=O)Nc3ccc(C(C)C)cc3)nc1=O)CCC2 | -0.06% |
| CSCCC(NS(=O)(=O)c1ccc(C)cc1)C(=O)N1CCCC1 (stereo not drawn) | 1.45% (active) |
| CCOC(=O)C1CCN(C(c2cc3cc(C)cc(C)c3[nH]c2=O)c2nnnn2C2CCCCC2)CC1 (stereo not drawn) | 0.07% |
| COc1ccc(C(=O)NC2CC(C)(C)Cc3c2cnn3-c2ccccc2)c(OC)c1 (stereo not drawn) | 1.15% (active) |
| O=C(CCNC(=O)c1ccc([N+](=O)[O-])cc1)Nc1ccccc1N1CCOCC1 | 0.19% |
| C=CCNC(=O)c1sc(SC)cc1-c1ccc(Cl)cc1 | -0.08% |
| CC1(C(=O)NNC(=S)NCC2CCCO2)CC1(Cl)Cl (stereo not drawn) | -0.05% |
| CN(CCNC(=O)c1cc2c(-c3ccccc3F)nn(C)c2s1)C1CCCCC1 | 0% |
| Cc1ccc(C(=O)Nc2ccn(C)n2)cc1 | -0.02% |
| CC1CCc2c(sc(NC(=O)c3ccc(Cn4cc(Br)cn4)o3)c2C(N)=O)C1 (stereo not drawn) | 0.29% (active) |

| SMILES | inhibition |
| --- | --- |
| CC(=O)N1c2ccc(S(=O)(=O)N3CCC(C(=O)N4CCN(c5ccccc5)CC4)CC3)cc2CC1C (stereo not drawn) | -0.03% |
| O=C(OCC(=O)c1c[nH]c2ccccc12)c1cccc(O)c1 | 0.55% |
| CC(C)c1ccc(NC(=O)Cn2ncc3ccccc32)cc1 | 0.04% |
| Cc1nn(C)cc1C(=O)Nc1ccccc1Br | 6.48% (active) |
| COc1ccccc1CSc1ncc(-c2ccc([N+](=O)[O-])cc2)[nH]1 | 18.3% (active) |
| COc1ccc(Cc2nc3ccc(C(=O)N4CCC(N(C)C)C4)cc3o2)cc1 (stereo not drawn) | -0.47% |
| COc1ccccc1-c1sc2ccccc2c1-c1ccc(Br)nc1 | -0.34% |
| Cc1cccc(-n2c(N)c(C(=O)N3CCN(C)CC3)sc2=S)c1 | -0.2% |
| NC(=O)c1cc(S(=O)(=O)NCCCc2ccco2)cs1 | -0.02% |
| CCc1ccc(/C=N/NC(=O)c2ccc(OC3CCCC3)cc2)s1 | -0.12% |
| CCCCCC(=O)Nc1ccc(C(=O)N/N=C/c2ccc([N+](=O)[O-])cc2)cc1 | 9.14% (active) |
| O=C(Nc1ccc(NC(=O)c2cccs2)cc1)c1ccc2ccccc2c1 | 1.22% (active) |
| O=C(CCN1C(=O)C2C3C=CC(C3)C2C1=O)Oc1ccc2ccccc2c1 (stereo not drawn) | 0.01% |
| S=c1[nH]nc(-c2ccncc2)n1/N=C/c1ccccc1Cl | 0.13% |
| C/C(N)=C(/C#N)C(=O)COC(=O)c1cc(-c2ccccc2)nc2ccc(Br)cc12 | 0.06% |
| COc1ccccc1C1CCN(c2ccc([N+](=O)[O-])cn2)CC1 | 0.16% |
| CCn1c(/C=C/c2ccc([N+](=O)[O-])o2)nc2ccccc2c1=O | 1.26% (active) |
| O=C(c1cc(-c2ccco2)nc2ccccc12)N(Cc1nnc(-c2ccc(Cl)cc2)o1)C1CC1 | 0.11% |
| O=C1CC(NNc2ccccc2)C(=O)N1c1cccc(Cl)c1 (stereo not drawn) | 0.07% |
| CN(C)S(=O)(=O)c1cc(C(=O)Nc2ccn(C)n2)c(Cl)cc1Cl | 52.3% (active) |
| CCCn1c2ccccc2c2cnn(CC(=O)NCCCN3CCCCC3CC)c(=O)c21 (stereo not drawn) | 0.02% |
| Fc1cnc(N2CCOCC2)nc1NCc1ccccc1 | -0.13% |
| CCOc1ccccc1C1CC(c2cccc(NS(C)(=O)=O)c2)=NN1C(=O)c1ccccc1 (stereo not drawn) | -0.18% |
| COc1ccc(C2/C(=C(/O)c3ccc4c(c3)CC(C)O4)C(=O)C(=O)N2Cc2ccncc2)cc1 (stereo not drawn) | 0.59% |

| SMILES | inhibition |
| --- | --- |
| COC(=O)/C(=C1\Oc2ccc(C(C)(C)C)cc2S1)C(F)(F)F | -0.15% |
| Cc1ccc(C)c(NC(=O)C(OC(=O)c2ccc(C)s2)c2ccccc2)c1 (stereo not drawn) | -0.08% |
| O=C(NC(=S)Nc1ccc2oc(=O)ccc2c1)c1ccc(-c2cccc(Cl)c2Cl)o1 | 0.12% |
| CC(=O)C1(C)N(O)C(C)(C)C(c2cccs2)=[N+]1[O-] (stereo not drawn) | -0.09% |
| CCn1c(=O)c(=O)n(CC)c2cc(S(=O)(=O)N3CCc4ccccc43)ccc21 | -0.1% |
| CC[n+]1cc(C)ccc1/C=C/c1ccc(N(C)C)cc1 | 5.98% (active) |
| O=C(CNC(=O)c1ccc(-c2ccccc2)cc1)OCc1ccc(Cl)cc1 | 17.2% (active) |
| O=C(CCc1c[nH]c2ccccc12)NCCOc1ccccc1 | -0.08% |
| Cc1ccc(NC(=O)CSc2nnc(COc3ccccc3C)o2)cc1 | -0.17% |
| Cc1ccc(NC(=O)c2ccc(Cl)nc2)cc1S(=O)(=O)N1CCOCC1 | 0.15% |
| Cc1nc2sc(C(c3ccco3)N3CCC4(CC3)OCCO4)c(O)n2n1 (stereo not drawn) | -0.06% |
| Cc1ccccc1NC(=O)CSC(=O)c1ccccc1 | -0.08% |
| COc1ccc(C(=O)C2CCCN(Cc3ccc4nonc4c3)C2)c(C)c1 (stereo not drawn) | 0.05% |
| CC(=O)Nc1ccc(/C(C)=N/NC(=O)CN(c2ccccc2Br)S(C)(=O)=O)cc1 | 0.36% |
| Cc1ccc(NC(=O)COC(=O)C2C3CC4OC(=O)C2C4C3)cc1Cl (stereo not drawn) | 0.04% |
| CCCN(CC(=O)Nc1ccccc1C)C(=O)c1ccc2[nH]c3c(c2c1)CC(C)CC3 (stereo not drawn) | 0.26% |
| O=C(CCCCCn1c(=O)[nH]c2ccccc2c1=O)NCCc1c[nH]c2ccccc12 | 0.52% (active) |
| Cc1noc(C)c1S(=O)(=O)N(C)C[C@H]1Oc2c(NC(=O)Nc3ccc4c(c3)OCO4)cccc2C(=O)N([C@H](C)CO)C[C@@H]1C | 0.73% |
| COc1ccccc1N=C1SC(C)CN1C(=O)C1CCC1 (stereo not drawn) | 0.03% |
| CC(=O)c1ccc(N2CCN(C(=O)C3CCN(S(=O)(=O)c4ccc5c(c4)CC(C)N5C(=O)C4CC4)CC3)CC2)cc1 (stereo not drawn) | 40.5% (active) |
| O=C(N/N=C/C=C/c1ccccc1)C1CC1(c1ccccc1)c1ccccc1 (stereo not drawn) | -0.21% |

From PubChem BioAssay AID485275 (NMMLSC, 2010)
